# A selection: hits, their analogues and other compounds. The true share with any hit is near 10%.
# FLuc inh: inhibitors of firefly (Photinus pyralis) luciferase; 76,000 compounds, 2.5% hits; Potency, µM (series often up to 115 µM), usual class: inhibitors; purified P. pyralis luciferase, luminescence, biochemical; P08659; also: nearly all actives have a fitted effect of over 65% in size
# Target sequence (P08659 whole entry, looked up): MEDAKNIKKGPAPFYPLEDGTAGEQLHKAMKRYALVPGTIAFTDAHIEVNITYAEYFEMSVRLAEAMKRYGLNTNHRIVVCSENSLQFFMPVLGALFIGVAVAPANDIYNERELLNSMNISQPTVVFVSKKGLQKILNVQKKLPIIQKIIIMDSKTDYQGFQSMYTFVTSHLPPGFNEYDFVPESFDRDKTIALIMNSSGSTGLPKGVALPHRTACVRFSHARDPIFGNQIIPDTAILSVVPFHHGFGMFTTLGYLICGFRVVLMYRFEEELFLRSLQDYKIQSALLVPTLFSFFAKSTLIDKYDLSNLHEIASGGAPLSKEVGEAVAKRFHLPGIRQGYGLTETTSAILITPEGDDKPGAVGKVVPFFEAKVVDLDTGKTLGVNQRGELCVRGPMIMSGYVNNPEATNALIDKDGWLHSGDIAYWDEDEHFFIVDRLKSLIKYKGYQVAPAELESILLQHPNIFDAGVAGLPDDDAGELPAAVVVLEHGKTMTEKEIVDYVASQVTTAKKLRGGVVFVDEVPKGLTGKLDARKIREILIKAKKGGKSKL
#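 Purified 10nM P. pyralis luciferase with 10uM D-luciferin and 10uM ATP in 50mM Tris acetate pH 7.5, 10mM Mg acetate, 0.01% Tween-20, 0.05% BSA. qHTS titration; luminescence read by CCD imager.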
# HEK cytotox: kills HEK 293 cells; HEK 293 viability, ATP luminescence (CellTiter-Glo), 48-72 h; Potency, µM (top dose mostly 115 µM), for the others: at the top dose activity change, negative = cytotoxicity, actives largely listed as inhibitors; 94,000 compounds, 6.6% hits; also: nearly all actives have a fitted effect of over 60% in size
#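 Viability of HEK 293 cells, plated at 250 cells/well, was judged by cellular ATP after compound treatment for 48 or 72 hr. Luminescence was imaged 10 min after CellTiter-Glo addition at room temperature.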
# NPR1 antag: antagonists of human natriuretic peptide receptor Npr1; P16066; HEK293 hNpr1 GloSensor cGMP, ANP-stimulated luminescence; Potency, µM (series often up to 46.3 µM), for inactives: top-dose activity change, negative = inhibition, most hits filed as inhibitors; 76,000 compounds, 1.6% hits; calls by dose curve; also: nearly all actives have a fitted effect of over 60% in size
#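 HEK293 cells stably expressing human Npr1 and cGMP GloSensor pGS-40F, loaded 2 h with 2% GloSensor reagent, given compound 30 min at room temperature. Luminescence read before and 20 min after 0.1 nM hNppA.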
# GPT2 inh: blocks human glutamate pyruvate transaminase 2; Q8TD30; AID 1671188; Recombinant GPT2, coupled pyruvate oxidase/HRP Amplex Red fluorescence; 100,000 compounds, 0.25% hits; Potency, µM (highest dose often 57.7 µM), inactives show top-dose activity change, negative = inhibition, most hits filed as inhibitors; also: nearly all actives have a fitted effect of over 60% in size
#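 Inhibition is scored from Amplex Red fluorescence generated when pyruvate oxidase and HRP act on pyruvate released by GPT2. Reactions contain 10ng/uL enzyme, 250uM a-KG and 2mM L-alanine and run 30 min at room temperature.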
# 3T3 cytotox: kills NIH 3T3 cells | NIH 3T3 viability, CellTiter-Glo ATP luminescence, 48-72 h | Potency, µM (top dose mostly 96.7 µM), without a hit: at the top dose activity change, negative = cytotoxicity, most hits filed as inhibitors | 94,000 compounds, 4.3% hits; also: nearly all actives have a fitted effect of over 55% in size
#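 Cytotoxicity is measured as loss of cellular ATP: NIH 3T3 cells (400/well) are exposed to compound for 48 or 72 hr at 37 °C, then CellTiter-Glo luminescence is imaged after 10 min at room temperature.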
# The depositor's hits bear a star; i = inactive; ? = inconclusive; . = no result shown; [ ] = another dose, or the depositor's remark. Unless noted, calls follow the shape of the dose curve; as a rule, active = well fitted curve in the direction sought with a large enough effect; inconclusive = small, poorly fitted or top-dose-only effect, or another doubt; inactive = no such curve, though single readings can be large; an effect the other way counts as inactive or inconclusive. % is scaled to controls: 0 for no effect and ±100 for the full control effect; potency is read from the fitted curve at half-maximal effect.
SMILES,FLuc inh,HEK cytotox,NPR1 antag,GPT2 inh,3T3 cytotox
Cc1nc(CN2C(=O)OC3(CCN(C(=O)c4ccc(Oc5ccccc5)cc4)CC3)C2(C)c2ccccc2)cs1 (centres undefined),i,?,-3.5%,-15.6%,?
Cc1c(-c2ccccc2F)[nH]c2ccc(CNC(=O)Cn3ccc(=O)[nH]c3=O)cc12,10µM*,44.7µM*,-7.1%,i,44.7µM*
COC(=O)[C@@H]1Cc2c([nH]c3ccccc23)[C@H]2C[C@@H](NCc3cccnc3)C[C@@H](c3ccc(OC(F)(F)F)cc3)N21,i,28.2µM*,6.4%,-8.2%,31.6µM*
COCCNC(=O)CCCN1C(=O)COc2ccc(C(=O)COc3ccc(C(C)(C)C)cc3)cc21,14.1µM*,?,-16.1%,i,?
Cc1ccc(C(=O)N2CCCN(c3cc(-c4ccc(C)c(C)c4)[nH]n3)CC2)cc1C,i,35.5µM*,-11.4%,?,?
CCC(CC)C(=O)NC[C@@H]1C=C(C)[C@H](Cc2nc3ccc(OC)cc3[nH]2)C[C@H]1C(C)C,i,44.7µM*,-22.1%[70.6 µM],i,?
CCOC(=O)C[C@@H]1C[C@@H](C(C)C)[C@H](CNC(=O)c2ccncc2)C=C1C,i,89.1µM*,?,-14.9%[88.5 µM],?
CCN1CCN(Cc2ccc(NC(=O)Nc3ccc(Oc4cc(NC)ncn4)cc3)cc2C(F)(F)F)CC1,.,.,.,i,.
C1=C(c2nc(-c3ccncc3)cc3c2ccn3Cc2cccnc2)CCOC1,i,?,-2.7%[70.6 µM],2.3%[88.5 µM],22.4µM*
COc1ccc(Nc2ccc3c(n2)CN(Cc2ccc(F)cc2)C(=O)CO3)cn1,i,89.1µM*,-23.3%[70.6 µM],-6.7%[88.5 µM],?
Cc1noc(C)c1Cc1ccc(C(=O)N2CCC(C)(c3noc(-c4ccccn4)n3)CC2)o1,i,44.7µM*,-29.6%,i,?
CCOc1cc(=O)n2c(c1C(=O)Nc1ccc(C(C)C)cc1)CCCC2,i,-5.2%,1.8%,-4.3%,4.1%
CN1CC(=O)N(C2CCNC2)Cc2c1ncnc2N1CCC(N)CC1 (centres undefined),.,1.8%,.,2.5%,-11.3%
O=c1c2nc(-c3ccccc3)ccc2ncn1Cc1ccccn1,i,-10.4%[172 µM],1.5%[70.6 µM],-18.0%[88.5 µM],79.4µM*
Cc1ccc(-c2cccc(CN)c2)cc1Cl,.,?,.,-1.3%[88.5 µM],28.2µM*
COc1cc(N2CCC(O)CC2)ccc1Nc1nc(Nc2ccccc2S(=O)(=O)C(C)C)c2[nH]cnc2n1,.,.,.,17.8µM*,.
CC(C)CNc1ccc2c(n1)C(C)(C(=O)NC1CC1)CN(Cc1ccccc1)C2 (centres undefined),i,63.1µM*,-13.9%[70.6 µM],i,?
Cc1cccc(-c2cccc(CCOc3cnc4c(ccn4CC(=O)O)c3)c2)c1,i,?,-0.3%[70.6 µM],?,?
CCOc1cccc(CNC(=O)c2cc3n(n2)CC(c2ccc4c(c2)OCO4)OC3)c1 (centres undefined),i,?,-22.6%,i,?
CC1(c2ccccc2)N(Cc2ccc(O)cc2)C(=O)OC12CCN(Cc1c[nH]c3ccccc13)CC2 (centres undefined),i,?,?,-17.2%,10µM*
CCc1cccc2c(C(CC(=O)NCCc3ccccc3)c3ccc(OC)c(OC)c3)c[nH]c12 (centres undefined),?,?,-16.2%,i,?
COCc1nc(-c2ccc(OC3CN(C(=O)NCc4ccccc4)C3)cc2)no1,i,?,?,i,-27.8%
Cn1ncc2c(C(=O)N3CCCCC3)cc(-c3ccccc3C(F)(F)F)nc21,.,?,.,.,-38.4%
O=C(Cc1ccccc1Cl)N1CCN(C(=O)c2nnn3c2COC(c2ccc(F)cc2)C3)CC1 (centres undefined),i,-7.2%,-2.5%,i,-23.1%
Cc1noc(C)c1CN1CCC2(CC1)COCCN2C(=O)OCc1ccccc1,i,?,-2.1%[70.6 µM],-3.5%[88.5 µM],-11.8%[138 µM]
SMILES,FLuc inh,HEK cytotox,NPR1 antag,GPT2 inh,3T3 cytotox
Cc1ccc(CN2CC(Oc3ccccc3C(=O)N3CCOCC3)C2)cc1C,i,44.7µM*,1.5%,0.6%,?
CC1=C[C@@H](CN2C(=O)C(C)=C(C)C2=O)[C@H](C(C)C)C[C@H]1Cc1nc2ccc(C)cc2[nH]1,i,22.4µM*,?,-43.4%[88.5 µM],28.2µM*
O=Cc1ccc(-c2cccc(O)c2)cc1,.,?,.,-4.6%[88.5 µM],?
O=C(NCc1ccncc1)c1nc2c(o1)CCN(Cc1nccs1)CC2,i,?,-15.7%[70.6 µM],-21.1%[88.5 µM],-22.0%[138 µM]
CC1=C[C@@H](CNC(=O)CCC(=O)O)[C@H](C(C)C)C[C@H]1Cc1nc2ccc(C)cc2[nH]1,i,0.2%[172 µM],7.4%[70.6 µM],i,-2.2%[174 µM]
COc1ccc(N2CCN(c3nc(C(=O)N4CCCC(C)C4)cs3)CC2)cc1 (centres undefined),?,?,?,-26.5%,?
COc1cccc(CN2CCNc3cnc(-c4ccccc4)cc3C2)c1,i,89.1µM*,-15.9%[70.6 µM],-4.4%[88.5 µM],?
COc1ccc(C(=O)NC[C@H]2Cn3c(-c4ccc(Cl)cc4)cnc3CO2)cc1,?,100µM*,?,i,?
O=C(NCc1ccccc1)c1ccccc1OC1CN(Cc2cccnc2Cl)C1,.,44.7µM*,.,i,?
O=C(NC1CCCC1)N1CC(Oc2ccccc2-c2nc(-c3ccccc3)no2)C1,i,?,-17.8%,i,31.6µM*
CCc1nc(-c2c3n(c(=O)n(Cc4cccc(C)c4)c2=O)CCCC3)no1,i,2.3%,0.2%,i,4.4%
O=C(c1ccc(F)c(Cl)c1)N1CCN(c2cc(-c3ccccc3)[nH]n2)CC1,i,?,-29.2%,i,?
Fc1ccc(-c2ccc3ncc(Nc4ccncc4)n3n2)cc1,i,100µM*,-2.1%[70.6 µM],-1.2%[88.5 µM],?
O=C1Nc2cc(Cl)ccc2C(=O)N2CCN(C(=O)C3CCCCC3)C[C@H]12,i,?,3.2%[70.6 µM],i,-20.9%[174 µM]
Oc1ccccc1CN1CCOC[C@H]1c1ncc(-c2ccc(F)cc2F)[nH]1,i,79.4µM*,-25.5%[70.6 µM],-12.2%[88.5 µM],?
Cc1ccc(-n2c(C3CCN(C(=O)COc4ccc(F)cc4)CC3)n[nH]c2=O)cc1,i,6.1%,0.0%,i,?
COCCNC(=O)c1nc(-c2ccccc2)c2ccccn12,i,100µM*,6.9%[70.6 µM],-20.5%[88.5 µM],?
COc1ccc(C(=O)NC[C@@H]2CC[C@H]3C[C@@H]2C3(C)C)cc1,i,100µM*,?,-7.1%[88.5 µM],?
O=C(NCCCc1ccccc1)C1CCN(c2ccnc3ccnn23)CC1,.,39.8µM*,.,i,?

# Screening results as filed in PubChem.
